Data published in PubChem BioAssay (NCI).
This is part of a sample that, as a whole, favours compounds with a hit. Of some 83,000 tested, about 20% had one in any assay.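 Method: cells in 96-well plates; compound added at one concentration; 48 h incubation; percent growth measured; values under 10 scored active.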 The source made the active and inactive calls.

Columns and labels:
Assay in all cases: NCI-60 one-dose screen, 48 h (100 = growth as untreated, 0 = no growth, -100 = all killed)
Details in all cases: 10 µM unless noted
NCI-H23 lung = test system: NCI-H23 lung
NCI-H226 lung = test system: NCI-H226 lung
NCI-H322M lung = test system: NCI-H322M lung
HOP-62 NSCLC = test system: HOP-62 NSCLC
NCI-H460 lung = test system: NCI-H460 lung
HOP-92 NSCLC = test system: HOP-92 NSCLC
NCI-H522 lung = test system: NCI-H522 lung
A549/ATCC NSCLC = test system: A549/ATCC NSCLC
786-0 renal = test system: 786-0 renal
COLO 205 colon = test system: COLO 205 colon
DU-145 prostate = test system: DU-145 prostate
K-562 leukemia = test system: K-562 leukemia
MALME-3M melanoma = test system: MALME-3M melanoma
MDA-MB-231 breast = test system: MDA-MB-231 breast
RXF 393 renal = test system: RXF 393 renal
SF-268 CNS = test system: SF-268 CNS
SF-295 CNS = test system: SF-295 CNS
SF-539 CNS = test system: SF-539 CNS
UACC-257 melanoma = test system: UACC-257 melanoma
M14 melanoma = test system: M14 melanoma

Measured: growth

CCN(CCNc1ccc(C)c2sc3cc(Cl)ccc3c(=O)c12)CC(C)O (stereo not given)
inactive: NCI-H23 lung 92.9% | NCI-H226 lung 134% | NCI-H322M lung 95.9% | HOP-62 NSCLC 76% | HOP-92 NSCLC 29.8% | NCI-H522 lung 28.3% | A549/ATCC NSCLC 34.7% | 786-0 renal 41.9% | DU-145 prostate 82.5% | MALME-3M melanoma 82.1% | SF-268 CNS 82.8% | SF-295 CNS 97.3% | SF-539 CNS 59.4%
active: NCI-H460 lung 3.16% | COLO 205 colon -34% | K-562 leukemia 3.01% | MDA-MB-231 breast -11.8% | RXF 393 renal -39.2% | UACC-257 melanoma -61.1% | M14 melanoma -50.5%

Oc1ccc(N=Nc2nccs2)c(O)c1
inactive: NCI-H23 lung 81.2% | NCI-H226 lung 89.6% | NCI-H322M lung 74.4% | HOP-62 NSCLC 79% | NCI-H460 lung 31.2% | HOP-92 NSCLC 61.7% | NCI-H522 lung 41.5% | A549/ATCC NSCLC 52.2% | 786-0 renal 36.8% | COLO 205 colon 24.8% | DU-145 prostate 64% | K-562 leukemia 44% | MALME-3M melanoma 92.9% | MDA-MB-231 breast 54.9% | RXF 393 renal 90% | SF-268 CNS 51.5% | SF-295 CNS 40.3% | SF-539 CNS 86.1% | UACC-257 melanoma 99.5% | M14 melanoma 68%

C[C@H]1[C@H](C)CC[C@]2(C(=O)O)CC[C@]3(C)C(=CC[C@@H]4[C@@]5(C)C/C(=C/c6cccnc6)[C@H](O)C(C)(C)[C@@H]5CC[C@]43C)[C@H]12
inactive: NCI-H23 lung 14.3% [100 µM] | K-562 leukemia 13.3% [100 µM] | SF-268 CNS 21.8% [100 µM]
active: NCI-H226 lung -24.2% [100 µM] | NCI-H322M lung -16.4% [100 µM] | HOP-62 NSCLC -29.1% [100 µM] | NCI-H460 lung -31.1% [100 µM] | HOP-92 NSCLC -3.06% [100 µM] | NCI-H522 lung -4.55% [100 µM] | A549/ATCC NSCLC 8.85% [100 µM] | 786-0 renal 1.92% [100 µM] | COLO 205 colon -80.4% [100 µM] | DU-145 prostate 5% [100 µM] | MALME-3M melanoma -24.2% [100 µM] | MDA-MB-231 breast -17.6% [100 µM] | RXF 393 renal -13.3% [100 µM] | SF-295 CNS -27.3% [100 µM] | SF-539 CNS -42.1% [100 µM] | UACC-257 melanoma 0.776% [100 µM] | M14 melanoma 1.69% [100 µM]

Cc1ccccc1OC(=O)c1cccc(Cl)c1
inactive: NCI-H23 lung 108% | NCI-H226 lung 108% | NCI-H322M lung 114% | HOP-62 NSCLC 145% | NCI-H460 lung 109% | HOP-92 NSCLC 101% | NCI-H522 lung 95.5% | A549/ATCC NSCLC 102% | 786-0 renal 112% | COLO 205 colon 129% | DU-145 prostate 126% | K-562 leukemia 95.4% | MALME-3M melanoma 97.3% | MDA-MB-231 breast 118% | RXF 393 renal 113% | SF-268 CNS 101% | SF-295 CNS 122% | SF-539 CNS 101% | UACC-257 melanoma 111% | M14 melanoma 110%

COCc1nc2ccccc2[nH]1
inactive: NCI-H23 lung 103% | NCI-H226 lung 100% | NCI-H322M lung 100% | HOP-62 NSCLC 105% | NCI-H460 lung 106% | HOP-92 NSCLC 100% | NCI-H522 lung 96.3% | A549/ATCC NSCLC 100% | 786-0 renal 99.4% | COLO 205 colon 109% | DU-145 prostate 113% | K-562 leukemia 99% | MALME-3M melanoma 98.7% | MDA-MB-231 breast 100% | RXF 393 renal 117% | SF-268 CNS 108% | SF-295 CNS 95.1% | SF-539 CNS 92.8% | UACC-257 melanoma 104% | M14 melanoma 100%

CCN(CCO)CCC(=O)c1ccc([N+](=O)[O-])cc1
inactive: NCI-H23 lung 102% | NCI-H226 lung 99.5% | NCI-H322M lung 101% | HOP-62 NSCLC 109% | NCI-H460 lung 111% | HOP-92 NSCLC 92.9% | NCI-H522 lung 100% | A549/ATCC NSCLC 103% | 786-0 renal 103% | COLO 205 colon 116% | DU-145 prostate 103% | K-562 leukemia 101% | MALME-3M melanoma 102% | MDA-MB-231 breast 115% | RXF 393 renal 106% | SF-268 CNS 97% | SF-295 CNS 103% | SF-539 CNS 105% | UACC-257 melanoma 105% | M14 melanoma 106%
